# Screens deposited in PubChem BioAssay by National Center for Advancing Translational Sciences (NCATS).
# Shown are actives, neighbours in structure and some others; about 10% of the full set was active somewhere.
# Sfp inh: blocks B. subtilis Sfp PPTase activity; 310,000 tested, 3.5% active; Potency, µM, inactives show largest response in the series, negative = inhibition, most hits filed as inhibitors; Q9F4F7; Biochemical Sfp PPTase activity, qHTS;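 note: the enzyme is Sfp with the accession as filed and its product quenches rhodamine fluorescence; potency is the fitted concentration of half-maximal effect; 0% = enzyme reaction without inhibitor and -100% = no enzyme wells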
#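 Fluorescence-quenching assay: 15 nM Sfp-PPTase preincubated 15 min at room temperature with compound, then 5 uM rhodamine-CoA and 12.5 uM BHQ-2-labelled YbbR peptide added. Fluorescence (ex 525/em 598 nm) read at start and after 30 min; difference gives rate.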
# MmCpn inh: M. maripaludis TRiC chaperonin inhibition | Potency, µM (top dose mostly 76.9 µM), without a hit: top-dose activity, negative = inhibition, most hits filed as inhibitors | 330,000 tested, 0.031% active | purified Mm-Cpn ATPase, ADP Transcreener TR-FRET; note: potency is the fitted concentration of half-maximal effect; nearly all actives have a fitted effect of over 80% in size
#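 Eu-cryptate anti-ADP/ADP-d2 competition gives a ratio inversely related to ADP. Enzyme at 25 nM was pre-exposed to compound for 10 min, then given 10 uM ATP for 30 min, 37°C throughout.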
# VDR inh: vitamin D3 receptor (human) inhibition | VDR-SRC2-3 peptide fluorescence polarization, 2 h | Potency, µM, inactives show max response, negative = inhibition, usual class: inhibitors | 400,000 tested, 0.93% active | AID 504847; note: potency is the fitted concentration of half-maximal effect
# Target sequence (P11473 whole entry, looked up): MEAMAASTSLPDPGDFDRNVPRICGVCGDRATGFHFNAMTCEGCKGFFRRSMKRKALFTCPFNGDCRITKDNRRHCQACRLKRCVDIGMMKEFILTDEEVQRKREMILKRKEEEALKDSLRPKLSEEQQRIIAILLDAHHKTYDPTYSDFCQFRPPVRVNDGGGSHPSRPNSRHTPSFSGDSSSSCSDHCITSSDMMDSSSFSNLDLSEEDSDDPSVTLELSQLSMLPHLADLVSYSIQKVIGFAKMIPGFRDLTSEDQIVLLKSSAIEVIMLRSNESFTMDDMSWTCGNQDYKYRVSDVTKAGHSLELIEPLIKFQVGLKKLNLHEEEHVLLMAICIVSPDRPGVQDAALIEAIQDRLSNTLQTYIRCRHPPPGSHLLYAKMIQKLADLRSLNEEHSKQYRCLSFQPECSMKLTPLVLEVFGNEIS
#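 The screen uses fluorescence polarization to detect compounds that interfere with recruitment of the SRC2-3 coactivator peptide to VDR; plates are read after 2 h at room temperature.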
# PLK1 PBD inh: inhibitors of human PLK1 polo-box domain binding; P53350; Plk1 PBD binding of FITC phosphopeptide, fluorescence polarization; Potency, µM, for the others: max response, negative = inhibition, actives largely listed as inhibitors; 360,000 tested, 2.8% active; AID 720504; note: potency is the fitted concentration of half-maximal effect; series mostly up to about 57 µM; nearly all actives have a fitted effect of over 65% in size
# CCT chaperon mod: changes cytosolic chaperonin activity; 360,000 tested, 0.3% active; activity change, % (concentration not given with the values), hits read low; purified chaperonin ATPase assay, HTRF ADP detection, 30 min; in the data active = activity change below about -30%
#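 Enzyme 40 or 20 nM (batch-dependent) in Tris pH 7.4/KCl/MgCl2/DTT; cpd 76 uM single point; ATP 10 uM; 30 min 37 °C; Transcreener ADP HTRF detection, 30 min RT; ratio 665/615.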
# G9a block: inhibitors of human histone lysine methyltransferase G9a | Q96KQ7 | G9a H3K9 monomethylation, AlphaScreen, 2 h | Potency, µM (titrated, usually from 102 µM), without a hit: at the top dose activity, negative = inhibition, actives largely listed as inhibitors | 350,000 tested, 8.8% active | AID 504332; note: potency is the fitted concentration of half-maximal effect; nearly all actives have a fitted effect of over 75% in size
# Target sequence (Q96KQ7 913-1193 limits assumed): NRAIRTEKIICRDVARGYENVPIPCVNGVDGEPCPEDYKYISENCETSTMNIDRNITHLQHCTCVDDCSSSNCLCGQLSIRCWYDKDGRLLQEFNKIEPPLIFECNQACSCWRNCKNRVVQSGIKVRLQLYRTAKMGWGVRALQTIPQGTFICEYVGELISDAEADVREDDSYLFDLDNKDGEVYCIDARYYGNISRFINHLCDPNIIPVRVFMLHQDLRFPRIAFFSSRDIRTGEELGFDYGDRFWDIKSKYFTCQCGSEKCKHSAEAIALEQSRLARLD
#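 G9a (20 nM) preincubated 15 min RT with compounds, then 500 nM biotinylated H3K9 peptide and 20 uM SAM added; 2 h RT reaction. Monomethyl-H3K9 product detected by AlphaScreen with anti-H3K9me1 antibody, streptavidin donor and anti-rabbit IgG acceptor beads.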
# * marks the source's active call; other numbers are inactive results; u = inconclusive; x = not tested or not shown; [ ] = remark or other dose. Unless noted, calls come from the whole dose curve; as a rule, active = well fitted curve in the direction sought with a large enough effect; inconclusive = small, poorly fitted or top-dose-only effect, or another doubt; inactive = no such curve, though single readings can be large; an effect the other way counts as inactive or inconclusive. Unless noted, % is set by controls: 0 for no effect and ±100 for the full control effect.
SMILES,Sfp inh,MmCpn inh,VDR inh,PLK1 PBD inh,CCT chaperon mod,G9a block
CCOc1cc(CNCCN2CCOCC2)ccc1OCc1ccccc1Cl,u,-4%,-2%,-13%,-8,50µM*
Cc1cc(C(=O)OCC(=O)NC2CCCC2)c2ccccc2n1,x,1%,-1%,-1%,-6,-1%[0.501 µM]
Cc1ccc2c(=O)cc(C(=O)Nc3c(C(=O)Nc4cccc(Cl)c4)oc4ccccc34)oc2c1,x,x,8%,x,x,13%[59 µM]
CC(C)CCN1NC2(CCCC(C)C2)NC1=S (configuration not stated),71µM*,-1%,1%,1%,-2,22µM*
CCN1CCCC1Cn1c(-c2ccccc2)nc2c(NC3CCCCC3)nc(C)nc21 (configuration not stated),17%,x,x,x,x,x
O=C(NC(=S)Nc1ccc(Cl)cc1)c1ccccc1,-11%,-8%,1%,-13%,1,-38%
Cc1ccccc1NC(=O)c1sc2nc(-c3ccncc3)ccc2c1N,x,x,-19%,x,x,-5%[59 µM]
Cc1ccc(CN2C(=O)C3CCCN3c3ccc(S(=O)(=O)N4CCOCC4)cc32)cc1 (configuration not stated),21%,-8%,x,x,x,13µM*
COc1cccc(C2C(C(=O)c3cccs3)=C(O)C(=O)N2CCN2CCOCC2)c1 (configuration not stated),17%,-2%,7%,-6%,-2,16%
CCCC(=O)Nc1ccc(NC(=O)Cc2ccccc2)cn1,8%,0%,8%,-7%,-1,-27%[12.7 µM]
COc1ccc(OC)c(C2=Nn3c(nnc3-c3cc(OC)ccc3OC)SC2)c1,3%,x,x,x,x,x
Cc1ccccc1CN1CCN(S(=O)(=O)c2ccc(Cl)s2)CC1,-3%,0%,-3%,4%,3,35%
CN1\C(=C/C=C/C=C/C=[N+](C)C)C(C)(C)c2ccccc21,56µM*,-11%,u,72%,-1,11µM*
CC(=O)c1cccc(NS(=O)(=O)c2ccc3[nH]c4c(c3c2)CCCCC4)c1,x,x,21%,x,x,16µM*
CCc1ccccc1NC(=O)c1cnc2sc(N3CCOCC3)nn2c1=O,x,x,4%,x,x,21%[59 µM]
O=C(Nc1cccc([N+](=O)[O-])c1)c1ccc2ccccc2c1O,7%,-2%,-12%,-25%,1,16µM*
Cc1ccn2c(Nc3ccccc3)c(-c3ccccn3)nc2c1,-6%,1%,16%,5%,-37*,42%[59 µM]
CCN(Cc1ccncc1)C(=O)c1cc(COc2c(F)cccc2F)on1,18%,2%,u,30µM*,0,21%
COc1ccnc(CSC(N)=Nc2ccc(F)cc2)c1,22µM*,0%,u,u,-3,7.1µM*
O=c1cc(-c2ccccc2)[nH]n1-c1ccc([N+](=O)[O-])cc1,-2%,0%,-18%,21µM*,3,u
COc1ccc(NC(=O)COC(=O)/C=C/C(=O)OCC(=O)Nc2ccc(OC)c(Cl)c2)cc1Cl,79µM*,1%,-8%,-6%,1,u
CCN(CC)c1ccc(SS(=O)(=O)O)cc1,45µM*,0%,79µM*,6.7µM*,0,5µM*
COc1cccc2cc(-c3nc4sc5c(c4c(=O)[nH]3)CCC(C(C)(C)C)C5)c(=O)oc12 (configuration not stated),x,x,8%,x,x,-19%[59 µM]
O=C(CCS(=O)(=O)c1nc(-c2cccs2)cc(C(F)(F)F)n1)Nc1ccc(OC(F)(F)F)cc1,x,x,14µM*,x,x,-4%[59 µM]
CN1CCN(S(=O)(=O)c2ccc(Nc3ccc(F)cc3)c([N+](=O)[O-])c2)CC1,x,0%,6%,-7%,-1,56µM*
SMILES,Sfp inh,MmCpn inh,VDR inh,PLK1 PBD inh,CCT chaperon mod,G9a block
Cc1ccccc1C(=O)Nc1cccc(C(=O)OCc2cc(=O)n3nc(C4CC4)sc3n2)c1,x,x,11%,x,x,5%[12.7 µM]
CC1=CC(=O)CC(C)(C)C1(O)/C=C/C(C)=C/C(=O)O (configuration not stated),-1%,2%,-2%,2%,1,x
CCc1cccc(C)c1NC(=O)CN1C(=O)c2c(c3ccccc3n2C)C1c1ccc(OC)cc1 (configuration not stated),x,x,1%,x,x,-2%[59 µM]
CC1(C)CC(NS(=O)(=O)OCC(Cl)(Cl)Cl)c2cc(C#N)ccc2O1 (configuration not stated),22%,4%,u,24µM*,0,-1%
Cc1oc2ncnc(N3CCCCC3)c2c1C(=O)NCC1CCN(Cc2ccccc2F)CC1,x,x,11%,x,x,-16%[59 µM]
O=C(CNS(=O)(=O)c1cccc2nsnc12)NC1CCCCC1,-4%,-1%,-1%,-1%,1,2%[2.33 µM]
O=C(c1ccc(Cl)c([N+](=O)[O-])c1)N1CCN(c2ccccn2)CC1,13%,1%,-6%,0%,-2,-13%[59 µM]
Oc1ccccc1C1CC(c2cccs2)=NC(c2cccc(Br)c2)N1 (configuration not stated),-19%,u,71µM*,-9%,-8,u
COc1ccc(CCNC(=O)c2ccc(Cn3c(=O)c4ccccc4n(Cc4ccc(F)cc4Cl)c3=O)cc2)cc1OC,x,x,-6%,x,x,6%[59 µM]
CCOc1ccc(-n2c(-c3ccco3)n[nH]c2=S)cc1,50µM*,-6%,0%,-7%,-1,3.2µM*
CCOc1ccc2nc(NC(=O)Cc3cccs3)sc2c1,1%,0%,-2%,30µM*,1,u
COc1ccc(C2N(c3ccccc3)C(=O)C2(F)F)cc1OC (configuration not stated),3%,2%,-1%,-3%,-7,-7%
CCOc1ccc(S(=O)(=O)NCCc2csc3nc(-c4ccc(F)cc4)nn23)cc1,x,x,17%,x,x,-42%[59 µM]
O=C(O)c1cc2cc(Cl)cc(Cl)c2oc1=O,-16%,1%,-5%,u,-1,56µM*
CCOC(=O)Cn1c(=O)n(C2CCCCC2)c2nc(-c3c(F)cccc3Cl)nc(C(N)=O)c21,x,x,3%,x,x,11%[59 µM]
OC1(CN2CCOCC2)C2CN3CCN(C2)CC1(c1ccccc1)C3 (configuration not stated),5%,2%,-14%,21µM*,2,-17%[59 µM]
O=C(CN1CC(=O)Oc2ccccc21)NCc1ccco1,56µM*,u,-4%,-25%,-3,u
COc1ccc(N2CCN(C(=O)c3cc4c(-c5ccc(Cl)cc5)nn(C)c4s3)CC2)cc1,11%,0%,-1%,-16%,-1,35µM*
CCN1C(=S)SC(=O)C1=C1C=C(C)N(CCOC)C(C)=C1,50µM*,-5%,x,x,x,u
Cn1c(=S)[nH]c2sc3c(c2c1=O)CCC(C(C)(C)C)C3 (configuration not stated),19%,-1%,x,x,x,40µM*
CCCOc1ccc(/C=N/Nc2ccc(C(=O)O)cc2)c(OCCC)c1,-27%,2%,13%,u,-2,40µM*
OCCCn1c(-c2ccccc2)n[nH]c1=S,-5%,-2%,14%,-7%,-3,7.9µM*
